Measured values as given in PubChem BioAssay AID1851 (National Center for Advancing Translational Sciences (NCATS), 2009).
Where “and” joins values, the source holds several entries; their conditions need not be identical. Equal entries are not always repeated. The campaign covered roughly 16,000 compounds. About 5,700 (36%) were called active. Roughly 24% stayed inconclusive and do not appear here. Calls come from the whole dose curve; as a rule, active = well fitted curve in the direction sought with a large enough effect; inconclusive = small, poorly fitted or top-dose-only effect, or effect the other way; inactive = no such curve, though single readings can be large or run the other way. The list shows a part of the results.
% is set by controls: 0 for no effect and ±100 for the full control effect.

Each compound was assayed against Cytochrome P450 1A2 (Homo sapiens) (UniProt P05177) (assay: Cytochrome panel assay with activity outcomes). Conditions: recombinant CYP, pro-luciferin dealkylation, luminescence, p450-cyp1a2; series mostly up to 57.1 µM.
Sequence of Cytochrome P450 1A2 (Homo sapiens) (P05177 whole entry, looked up): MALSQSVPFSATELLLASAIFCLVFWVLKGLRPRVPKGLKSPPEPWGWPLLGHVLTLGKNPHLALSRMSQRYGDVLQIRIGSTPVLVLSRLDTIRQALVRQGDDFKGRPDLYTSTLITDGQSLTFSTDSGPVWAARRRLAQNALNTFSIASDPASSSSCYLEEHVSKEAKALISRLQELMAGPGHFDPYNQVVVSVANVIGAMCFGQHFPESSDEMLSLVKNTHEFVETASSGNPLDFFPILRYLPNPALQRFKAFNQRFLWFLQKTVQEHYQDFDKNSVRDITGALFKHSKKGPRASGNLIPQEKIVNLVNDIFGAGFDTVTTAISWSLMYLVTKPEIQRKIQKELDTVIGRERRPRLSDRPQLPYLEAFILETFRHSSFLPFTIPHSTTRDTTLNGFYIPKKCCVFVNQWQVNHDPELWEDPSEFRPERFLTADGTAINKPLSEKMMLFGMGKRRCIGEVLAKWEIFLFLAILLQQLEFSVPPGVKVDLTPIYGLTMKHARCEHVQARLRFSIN
`CC[C@@H]1OC(=O)[C@H](C)[C@H](O[C@@H]2C[C@](C)(OC)[C@H](O)[C@H](C)O2)[C@H](C)[C@H](O[C@@H]2O[C@@H](C)C[C@@H](N(C)C)[C@@H]2O)[C@](C)(O)C[C@H](C)C(=O)[C@H](C)[C@H](O)[C@]1(C)O` was tested, and the AC50 was “inactive”. In the case of `Cc1cccc(NC(=S)NC(=O)c2cccs2)n1`, the AC50 is reported as 794 nM (active). In the case of `Cc1cc(=O)[nH]c2c1c(C)nn2C1CCOC(C)(C)C1` (configuration not stated), the AC50 is reported as “inactive”. In the case of `COC(=O)c1ccc(C(=O)OC)c(NC(=S)N2CCN(c3ccccc3)CC2)c1`, the AC50 is reported as 4470 nM (active). With `Cc1ccc(C2C(C(=O)c3sc(C)nc3C)=C(O)C(=O)N2CCN2CCOCC2)o1` (configuration not stated) the AC50 was “inactive”. For `CCn1c(-c2ccoc2C)n[nH]c1=S`, the AC50 was 22400 nM (active). With `CC[C@@H]1OC(=O)[C@H](C)[C@H](O[C@@H]2C[C@](C)(OC)[C@H](O)[C@H](C)O2)[C@H](C)[C@H](O[C@@H]2O[C@@H](C)C[C@@H](N(C)C)[C@@H]2O)[C@](C)(O)C[C@H](C)[C@@H]2N[C@H](COCCOC)O[C@H]([C@@H]2C)[C@]1(C)O` the AC50 was “inactive”. With `Cc1noc(NS(=O)(=O)c2ccc(N)cc2)c1C` the AC50 was “inactive”. `Cc1[nH]n(C(C)(C)C)c(=O)c1Sc1ccc(Cl)cc1` was tested, and the AC50 was “inactive”. For `O=C(Nc1cccc(-c2cn3cccnc3n2)c1)c1ccco1`, the AC50 was 31.6 nM (active). In the case of `c1cncc(CNc2nc(-c3ccc4c(c3)OCO4)nc3ccccc23)c1`, the AC50 is reported as 100 nM (active). `O=c1c(-c2cc(F)cc(F)c2)nc2cnc(N3CCNCC3)nc2n1C1CC1` was tested, and the AC50 was 3160 nM (active). `COCC(=O)N1CCC2(CC1)CCN(C(=O)Nc1cccc(F)c1)CC2` was tested, and the AC50 was “inactive”. With `Cc1cc2nnc(SCC(=O)N3CCN(c4ccccc4)CC3)n2c(N)n1` the AC50 was “inactive”. For `O=C(O)[C@@H](O)[C@@H](O)[C@H](O)[C@H](O)CO`, the activity, negative = inhibition was -5.55% [at 2.29 µM] (inactive). For `O=[N+]([O-])c1cccc(/C=N\Nc2ccc3ccccc3n2)c1O`, the AC50 was 794 nM (active). With `CC(=O)N(O)CCCCCNC(=O)CCC(=O)N(O)CCCCCNC(=O)CCC(=O)N(O)CCCCCN` the activity, negative = inhibition was -5.91% [at 25.6 µM] (inactive). `O=C(CSc1nccn1-c1ccccc1)c1ccc(Cl)cc1` was tested, and the AC50 was 891 nM (active). With `CCNC(=S)NNC(=O)c1cc(C)on1` the AC50 was “inactive”. For `CCOCCCn1cnc2c(c1=O)c1nc3ccccc3nc1n2-c1ccccc1`, the AC50 was 4470 nM (active). `COC(=O)c1cc(=O)n(C2CC2)c(=NC2CC2)s1` was tested, and the AC50 was 2000 nM (active). `Cn1c(=O)c(-c2cccc(C#N)c2)nc2cnc(Oc3ccccc3)nc21` was tested, and the AC50 was 1580 nM (active). In the case of `CCc1c(C(=O)O)[nH]c2ccc(Br)cc12`, the AC50 is reported as 5010 nM (active). For `CC1(C)CC(=O)C(C=NCCN2CCN(C(=S)Nc3ccc(F)cc3)CC2)=C(O)C1`, the AC50 was “inactive”. With `O=C(c1ccccc1)c1ccc2nc(-c3ccc(NC(=O)c4ccccc4F)cc3)[nH]c2c1` the AC50 was “inactive”. For `N#Cc1ccc(C(=O)Nc2ccc(N3CCN(C(=O)c4ccco4)CC3)cc2)c(F)c1`, the AC50 was “inactive”. With `CN(CCCNC(=O)c1cccn2c(=O)c3ccccc3nc12)Cc1ccccc1` the AC50 was 14100 nM (active). `O=C(N/N=C/c1ccc(OCc2ccccc2)cc1)c1cccs1` was tested, and the AC50 was 3160 nM (active). `Cc1ccccc1CN1CCN(CC(=O)NCCCN2CCN(c3ccc(F)cc3)CC2)C1=O` was tested, and the AC50 was “inactive”. `O=C(Nc1ccccc1)C(Cc1ccccc1)NC(=O)C12CC3CC(CC(C3)C1)C2` (configuration not stated) was tested, and the AC50 was “inactive”. `COc1ncc2nc(C)c(=O)n(CCc3ccccc3)c2n1` was tested, and the AC50 was 2000 nM (active). With `Cc1ccccc1N=C(N)Nc1ccccc1C` the AC50 was “inactive”. In the case of `Nc1cc(S(=O)(=O)O)cc2ccc(S(=O)(=O)O)cc12`, the activity, negative = inhibition is reported as -18.1% [at 2.29 µM] (inactive). `Clc1ccc(-c2ccnc(Oc3cc(Cl)ccc3Cl)n2)cc1` was tested, and the AC50 was 447 nM (active). `CCN(c1nc(N)c(C(=O)N=C(N)N)nc1Cl)C(C)C` was tested, and the AC50 was 2000 nM (active). `CC(=O)Nc1nnc(S(N)(=O)=O)s1` was tested, and the AC50 was “inactive”. In the case of `C#CCCCC(=S)Nc1ccccc1`, the AC50 is reported as 12600 nM (active). In the case of `CC1CCN(CC[C@@H]2CCCN2S(=O)(=O)c2cccc(O)c2)CC1`, the AC50 is reported as “inactive”. For `O=C(Nc1ccccc1)N1CCCC2(CCN(C(=O)c3ccco3)CC2)C1`, the AC50 was 20000 nM (active). `O=C(CCN1CCN(CC(=O)Nc2ccccc2Cl)CC1)Nc1ccccc1F` was tested, and the AC50 was “inactive”. For `COc1ccc(C(=O)N2CCC3(CCCN(C(=O)Nc4cccc(F)c4)C3)CC2)cc1`, the AC50 was 20000 nM (active). `CC(=O)Oc1cc(C(F)(F)F)ccc1C(=O)O` was tested, and the AC50 was “inactive”. `Cc1cc(C)n2c(SCC(=O)N(C)C3CCS(=O)(=O)C3)nnc2n1` (configuration not stated) was tested, and the AC50 was “inactive”. In the case of `Cc1ccc(C)c(C(=N)c2ccccc2Cc2ccccc2)c1`, the activity, negative = inhibition is reported as -6.82% [at 2.29 µM] (inactive). For `CS(=O)(=O)N1CCC2(CC1)CN(c1ncccn1)C2`, the AC50 was “inactive”. With `c1ccc2c(Nc3ccncc3)nc(-c3ccoc3)nc2c1` the AC50 was 158 nM (active). For `Cc1ccc(OCC(=O)NNC(=O)C2CCN(c3ncccn3)CC2)cc1`, the AC50 was “inactive”. With `CCOC(=O)c1ccc(NC(=O)C2(c3ccc(OC)cc3)CCOCC2)cc1` the AC50 was “inactive”. In the case of `Cc1cc2c(nc1C)CCCN2C[C@H](O)CN1CCCc2nc(-c3ccc(Br)cc3)ccc21`, the activity, negative = inhibition is reported as 3.9% [at 11.4 µM] (inactive) and 2.86% [at 11.4 µM] (inactive). With `Cc1ccc(NC(=S)N2CCN(C3CCCCC3)CC2)cc1` the AC50 was “inactive”. `Clc1cccc(CSc2nnc(-c3sccc3-n3cccc3)o2)c1` was tested, and the AC50 was 2510 nM (active). In the case of `CC(=O)/C(=N\N=C(N)N)c1ccccc1`, the activity, negative = inhibition is reported as -17.2% [at 2.29 µM] (inactive). With `Cc1ccccc1C(=O)Nc1cccc(NC(=S)NC(=O)c2cccs2)c1` the AC50 was 3160 nM (active). In the case of `CN(C)c1ncc2nc(-c3ccc(F)cc3)c(=O)n(Cc3cccs3)c2n1`, the AC50 is reported as 1000 nM (active). `CC(C)CN1CCCC2(CCN(C(=O)c3cccn3C)CC2)C1` was tested, and the AC50 was “inactive”. With `Cc1ccccc1[C@@H](OCCN(C)C)c1ccccc1` the AC50 was “inactive”. With `CSc1nc2nc3c(c(=O)n2[nH]1)CN(Cc1ccccc1)CC3` the AC50 was 3160 nM (active). `CCCC(=O)Nc1cc(-c2cn3cccnc3n2)ccc1OC` was tested, and the AC50 was 100 nM (active). In the case of `CCNc1ncc2nc(C)c(=O)n(Cc3cccc(OC)c3)c2n1`, the AC50 is reported as 3160 nM (active). For `CCOC(=O)CSc1nnc(Cc2cc(=O)[nH]c(=O)[nH]2)n1-c1cccc(OC)c1`, the AC50 was “inactive”. In the case of `COc1ccc(O)c(/C=N/NC(=O)CSc2nnc(C)n2-c2ccccc2)c1`, the AC50 is reported as “inactive”. `CCN1CCC[C@H]1CNC(=O)c1c(OC)ccc(Br)c1OC` was tested, and the AC50 was “inactive”. With `CCC(=O)O[C@@]1(C(=O)SCF)[C@@H](C)C[C@H]2[C@@H]3C[C@@H](F)C4=CC(=O)C=C[C@@]4(C)[C@]3(F)[C@@H](O)C[C@]21C` the activity, negative = inhibition was -18.3% [at 25.6 µM] (inactive). With `CC(=O)Nc1ccc([N+](=O)[O-])cn1` the AC50 was 17800 nM (active). `CCCn1c(=O)c2[nH]c(C3CCCC3)nc2n(CCC)c1=O` was tested, and the AC50 was 251 nM (active). With `CCOC(=O)c1cnn(-c2nc(-c3cccc(F)c3)cs2)c1C(F)(F)F` the AC50 was 2240 nM (active). With `CC(=O)OC[C@H]1O[C@@H](CCO/N=C2/[C@H]3O[C@@H]3[C@@H](O)[C@H]3[C@H]2CCn2c(=O)n(-c4ccccc4)c(=O)n23)C=C[C@@H]1OC(C)=O` the activity, negative = inhibition was -3.93% [at 11.4 µM] (inactive). In the case of `CCOC(=O)N/N=C1/C[C@@H](O)[C@@H](O)[C@@H]2[C@@H]3C(=O)N(c4cccc(Oc5ccccc5)c4)C(=O)[C@H]3CC[C@H]12`, the activity, negative = inhibition is reported as -3.4% [at 11.4 µM] (inactive). For `CCOC(=O)C1=C[C@@]2(CC)CCCN3CCc4c(n1c1ccccc41)[C@H]32`, the activity, negative = inhibition was -14.8% [at 25.6 µM] (inactive). `C[C@@H](C[N+](C)(C)C)OC(N)=O` was tested, and the AC50 was “inactive”. In the case of `CCOC(=O)N1CCN(C(=O)CSCc2ccc(Cl)cc2)CC1`, the AC50 is reported as 6310 nM (active). For `CCOC(=O)Cn1nnc2c(sc3nc4c(c(-c5ccc(Cl)cc5)c32)CCC4)c1=O`, the AC50 was 3160 nM (active). `Cc1cc(S(=O)(=O)NCCN(C)C)c(C)s1` was tested, and the AC50 was “inactive”. In the case of `CCCCC[C@H](O)c1cccc(OCc2ccc3ccccc3n2)c1`, the AC50 is reported as 794 nM (active). With `CN1C(=O)CC[C@@H]1c1cccnc1` the AC50 was “inactive”. For `COc1ccc(NC(=O)CSc2nnc(Cc3cccn3C)n2CCc2ccccc2)c(OC)c1`, the AC50 was “inactive”. In the case of `CCOC(=O)C(=Cc1ccc(-c2ccsc2C(=O)OC)o1)C(=O)OCC`, the AC50 is reported as 14100 nM (active). With `COc1ccccc1CN1CCCC2(CCN(C(=O)c3ccco3)CC2)C1` the AC50 was “inactive”. `CC(=O)C[C@H](O)[C@@H](NC(=O)OC(C)(C)C)C(C)C` was tested, and the activity, negative = inhibition was 0.505% [at 11.4 µM] (inactive). In the case of `C[C@H]1[C@@H](O)[C@@H](C)\C=C/C=C\C=C/C=C\C=C/C=C\C=C/[C@@H](O[C@H]2O[C@@H](C)[C@@H](O)[C@@H](N)[C@@H]2O)C[C@@H]2O[C@](O)(C[C@@H](O)C[C@@H](O)[C@@H](O)CC[C@@H](O)C[C@@H](O)CC(=O)O[C@H]1C)C[C@@H](O)[C@H]2C(=O)O` (stereo in doubt), the AC50 is reported as “inactive”. For `Cc1cccc(N/C(N)=N/c2nc(C)cc(C)n2)c1`, the AC50 was 12600 nM (active). With `c1csc(CNc2ncncc2-c2ccc3c(c2)OCO3)c1` the AC50 was 200 nM (active). In the case of `C[C@@]1(C(NC(=O)Cc2ccccc2)c2ccc(-c3ccccc3)cc2)C[C@H]1C1CCCCC1` (some centres not stated), the AC50 is reported as “inactive”. In the case of `Cc1cc2c(cc1S(N)(=O)=O)S(=O)(=O)CCC2`, the activity, negative = inhibition is reported as -16.8% [at 25.6 µM] (inactive). In the case of `Cc1ccc(C(=O)C2CCNCC2)cc1`, the AC50 is reported as “inactive”. For `CC(C)(Oc1ccc(-c2cccc3ccccc23)cc1)C(=O)O`, the activity, negative = inhibition was 8.77% [at 11.4 µM] (inactive). `CCN(CC)c1ccc2c(Cl)cc(=O)oc2c1` was tested, and the AC50 was 891 nM (active).
